According to PubChem BioAssay AID651638 (Johns Hopkins Ion Channel Center, 2012):
Screen size: about 2,400 compounds; about 2,400 (100%) were called active.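 The calls were made as follows: active = ratio percent of control, averaged over triplicates, above buffer control mean plus 5 SD (cut at about 64% in these data); inactive = the rest.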 The set was probably picked from earlier hits. The list is a sample of the results.

target: Potassium channel subfamily K member 3 (Homo sapiens) (UniProt O14649); assay: retest of human KCNK3 channel inhibitors, confirmation, CHO cells, FluxOR thallium flux, triplicate (AID 651638); settings: FluxOR fluorescence, at 10 µM, hits give high values, 0% buffer, 100% carvedilol maximal block;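 also: ratio is the fluorescence rise from min to max over baseline after thallium stimulus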
Sequence (O14649 whole entry, looked up): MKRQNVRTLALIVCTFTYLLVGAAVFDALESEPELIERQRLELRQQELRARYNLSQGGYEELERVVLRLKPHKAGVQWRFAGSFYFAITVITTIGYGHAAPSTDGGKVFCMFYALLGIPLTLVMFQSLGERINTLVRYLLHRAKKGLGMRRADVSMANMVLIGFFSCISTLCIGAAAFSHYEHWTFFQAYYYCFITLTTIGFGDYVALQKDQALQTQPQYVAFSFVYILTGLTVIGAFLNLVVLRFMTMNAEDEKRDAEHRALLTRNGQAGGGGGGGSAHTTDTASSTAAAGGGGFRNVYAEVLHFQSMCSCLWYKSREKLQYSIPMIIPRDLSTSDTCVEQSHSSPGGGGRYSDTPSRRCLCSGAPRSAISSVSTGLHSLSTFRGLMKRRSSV

Q: Which ratio percent of control does the source give for `Cc1nonc1C1CCCN1C(=O)c1cc(COc2cccc(C(F)(F)F)c2)on1` (configuration not stated) here?
A: Its ratio percent of control is 87.3% (active).

Q: With `CC(=O)c1ccccc1OCc1ccc(C(=O)c2ccccc2)cc1` as the molecule, how does the ratio percent of control read?
A: Its ratio percent of control is 121% (active).

Q: Which ratio percent of control does the source give for `COC(=O)c1ccc(COC(=O)C2CCN(S(=O)(=O)c3c(Cl)cccc3Cl)CC2)o1` here?
A: Its ratio percent of control is 85.3% (active).

Q: Which ratio percent of control does the source give for `O=C(Cn1cc(C(=O)c2cccs2)c2ccccc21)NCc1cccs1` here?
A: The ratio percent of control was 116% (active).

Q: Which ratio percent of control does the source give for `N#Cc1nc(Cc2cccc3ccccc23)oc1NCc1ccc2c(c1)OCO2` here?
A: Its ratio percent of control is 96% (active).

Q: With `Cc1cccc(C(=O)Nc2ccccc2N2CCN(c3ccc(F)cc3)CC2)c1` as the molecule, how does the ratio percent of control read?
A: The ratio percent of control was 119% (active).

Q: For `O=C(CNCCC1=CCCCC1)Nc1ccccc1N1CCCCCC1`, which ratio percent of control is on record?
A: The ratio percent of control was 113% (active).

Q: For `Cc1cccc(NC(=O)c2sc3nc4c(c(-c5ccco5)c3c2N)CCC4)c1`, which ratio percent of control is on record?
A: The ratio percent of control was 115% (active).

Q: How did the ratio percent of control turn out when `Cc1cccc(N(Cc2ccccc2)C(=O)c2ccccc2F)c1` was run?
A: Its ratio percent of control is 88.3% (active).

Q: How did the ratio percent of control turn out when `CC(C(=O)NCC1CCCCC1)N(C)Cc1cccc(Cl)c1` (configuration not stated) was run?
A: Its ratio percent of control is 114% (active).

Q: How did the ratio percent of control turn out when `Cc1nc(N2CCOCC2)c2c(C)c(C(=O)Nc3ccc(C(F)(F)F)cc3)sc2n1` was run?
A: The ratio percent of control was 136% (active).

Q: With `CC(C)CCNC(=O)C(C)N(C(=O)Cn1nnc(-c2ccc(F)cc2)n1)C1CCCC1` (configuration not stated) as the molecule, how does the ratio percent of control read?
A: Its ratio percent of control is 74% (active).

Q: `N/C(Cc1ccc([N+](=O)[O-])cc1)=N\OC(=O)COc1ccc2ccccc2c1` was tested. Which ratio percent of control did it give?
A: Its ratio percent of control is 112% (active).

Q: Which ratio percent of control does the source give for `CCC(C)(C)n1nnnc1C(c1cccs1)N1CCN(c2nc3ccccc3s2)CC1` (configuration not stated) here?
A: The ratio percent of control was 112% (active).

Q: For `Cc1cc(C)c(C#N)c(SCc2ccc3c(c2)OCO3)n1`, which ratio percent of control is on record?
A: The ratio percent of control was 137% (active).

Q: For `COc1cccc(C(=O)NCCSc2ccc(Br)cc2)c1`, which ratio percent of control is on record?
A: Its ratio percent of control is 92.3% (active).

Q: `S=C(Nc1cccc(Br)c1)N1CCn2cccc2C1c1cccnc1` (configuration not stated) was tested. Which ratio percent of control did it give?
A: Its ratio percent of control is 79.7% (active).

Q: Which ratio percent of control does the source give for `O=C(N/N=C/c1cccc(OCc2ccccc2)c1)c1ccc(Br)o1` here?
A: Its ratio percent of control is 116% (active).

Q: Which ratio percent of control does the source give for `O=C(c1cc(-c2ccc(O)cc2)on1)N1CCCc2ccccc21` here?
A: The ratio percent of control was 76.7% (active).

Q: Which ratio percent of control does the source give for `Cc1nc2ccccc2cc1OCc1ccc(F)cc1` here?
A: The ratio percent of control was 134% (active).

Q: How did the ratio percent of control turn out when `COc1ccc(CCNC(=O)c2ccccc2OCc2ccccc2)cc1` was run?
A: Its ratio percent of control is 101% (active).

Q: With `CCc1nc(SCC(=O)NNC(=O)c2ccc(C)cc2)c2ccccc2n1` as the molecule, how does the ratio percent of control read?
A: The ratio percent of control was 78% (active).

Q: With `Cc1cccc2c1-c1sc(C(=O)NCCCN3CCc4ccccc4C3)cc1CO2` as the molecule, how does the ratio percent of control read?
A: The ratio percent of control was 90.3% (active).

Q: `CCCc1cc(C(=O)N2CCCC(CO)(CCCc3ccccc3)C2)n(C)n1` (configuration not stated) was tested. Which ratio percent of control did it give?
A: The ratio percent of control was 103% (active).

Q: `O=C(NCCc1ccccc1)c1ccc2c(c1)N(Cc1ccccc1)CCS2` was tested. Which ratio percent of control did it give?
A: The ratio percent of control was 108% (active).

Q: For `CC(Sc1nc2ccccc2c(=O)n1Cc1ccco1)C(=O)c1ccccc1` (configuration not stated), which ratio percent of control is on record?
A: The ratio percent of control was 97% (active).

Q: For `Cc1c(C(=O)N2CCCc3ccccc32)sc2nc(-c3ccccc3)cn12`, which ratio percent of control is on record?
A: Its ratio percent of control is 102% (active).

Q: `Cc1cccc(C)c1N1CCN(S(=O)(=O)N2CCCCC2)CC1` was tested. Which ratio percent of control did it give?
A: The ratio percent of control was 122% (active).

Q: Which ratio percent of control does the source give for `COc1ccccc1N1CCN(/N=C\C(Br)=C\c2ccccc2)CC1` here?
A: The ratio percent of control was 89.7% (active).

Q: `COc1cccc(CN(C)CC(O)COC(c2ccccc2)c2ccccc2C)c1` (configuration not stated) was tested. Which ratio percent of control did it give?
A: The ratio percent of control was 110% (active).

Q: `CSc1nccc(NC(=O)c2ccc(C(C)(C)C)cc2)n1` was tested. Which ratio percent of control did it give?
A: Its ratio percent of control is 116% (active).

Q: With `O=C(Nc1ccccc1)O/N=C1\CCCCC1c1ccc([N+](=O)[O-])cc1[N+](=O)[O-]` (configuration not stated) as the molecule, how does the ratio percent of control read?
A: Its ratio percent of control is 118% (active).

Q: Which ratio percent of control does the source give for `c1ccc2c(NC3C4CC5CC(C4)CC3C5)nc(N3CCOCC3)nc2c1` (configuration not stated) here?
A: Its ratio percent of control is 122% (active).

Q: With `CN(CCC(=O)Nc1cc(S(=O)(=O)N(C)C)ccc1Cl)CC(=O)Nc1ccc(F)cc1` as the molecule, how does the ratio percent of control read?
A: The ratio percent of control was 118% (active).

Q: For `CCOc1ccccc1Oc1cn[nH]c1-c1ccc(OC)cc1O`, which ratio percent of control is on record?
A: The ratio percent of control was 114% (active).

Q: `C=CCSc1nsc(NC(=O)Nc2cccc(C(C)=O)c2)n1` was tested. Which ratio percent of control did it give?
A: Its ratio percent of control is 109% (active).

Q: `C=CCN(N=Nc1cccc([N+](=O)[O-])c1)c1cccc([N+](=O)[O-])c1` was tested. Which ratio percent of control did it give?
A: Its ratio percent of control is 109% (active).

Q: `COc1cccc(NC(=S)N(CCc2c(C)[nH]c3ccccc23)Cc2ccco2)c1` was tested. Which ratio percent of control did it give?
A: The ratio percent of control was 113% (active).

Q: Which ratio percent of control does the source give for `CC(=O)N1CCCc2cc(S(=O)(=O)N3CCCC(C(=O)N4CCN(c5cccc(Cl)c5)CC4)C3)ccc21` (configuration not stated) here?
A: The ratio percent of control was 119% (active).

Q: How did the ratio percent of control turn out when `Cc1ccc(NC(=S)N2CCCC(c3ccccc3)=N2)cc1` was run?
A: Its ratio percent of control is 97.7% (active).

Q: Which ratio percent of control does the source give for `O=C(Nn1c(SCc2ccc([N+](=O)[O-])cc2)nc2ccccc2c1=O)c1ccc(F)cc1` here?
A: The ratio percent of control was 139% (active).

Q: Which ratio percent of control does the source give for `CCCC(=O)Nc1ccc(Cl)c(NC(=O)c2ccc(Br)o2)c1` here?
A: The ratio percent of control was 92.7% (active).

Q: With `CC(=O)Nc1cccc(OCC(=O)/C=C2\N(C)c3ccccc3C2(C)C)c1` as the molecule, how does the ratio percent of control read?
A: The ratio percent of control was 124% (active).

Q: Which ratio percent of control does the source give for `CCn1ncc(Br)c1C(=O)Nc1cc(C)ccc1F` here?
A: The ratio percent of control was 87.3% (active).

Q: With `COc1ccc(CC(=O)Nc2nc(-c3ccc(F)c(F)c3)cs2)cc1OC` as the molecule, how does the ratio percent of control read?
A: Its ratio percent of control is 134% (active).

Q: With `FC(F)(F)c1cccc(-c2cc3ccccc3nc2N2CCCC2)c1` as the molecule, how does the ratio percent of control read?
A: Its ratio percent of control is 101% (active).

Q: With `COc1cc(C(=O)Nc2oc(-c3ccccc3)c(-c3ccccc3)c2C#N)cc(OC)c1OC` as the molecule, how does the ratio percent of control read?
A: The ratio percent of control was 119% (active).

Q: `COc1ccc(Cl)cc1NC(=O)C(C)N1CCc2ccccc21` (configuration not stated) was tested. Which ratio percent of control did it give?
A: The ratio percent of control was 96.3% (active).

Q: For `CC(Oc1cccc(NC(=O)c2cccs2)c1)C(=O)c1ccccc1` (configuration not stated), which ratio percent of control is on record?
A: Its ratio percent of control is 103% (active).

Q: How did the ratio percent of control turn out when `CCCOc1ccc2c3c(c(=O)oc2c1OCCC)CCC3` was run?
A: Its ratio percent of control is 111% (active).

Q: For `[O-][n+]1ccc(OCc2ccccc2)cc1`, which ratio percent of control is on record?
A: Its ratio percent of control is 73% (active).

Q: `CCCCCCCCCCCCN1C(=O)CSC1c1cccnc1` (configuration not stated) was tested. Which ratio percent of control did it give?
A: Its ratio percent of control is 125% (active).
